Source: PubChem BioAssay
Rab9 prom act: activates the Rab9 promoter. 320,000 tested, 2.8% active. Potency, µM (highest dose often 9.22 µM), for the others: at the top dose activation, negative = inhibition, actives largely listed as activators. Huh7 Rab9 promoter-luciferase reporter, luminescence, 24 h; further: % of control where 0% means no effect; nearly all actives have a fitted effect of over 60% in size
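Cell-based reporter: Huh7 stable for Rab9 promoter-driven luciferase, plated in reduced-serum medium with 10% FBS at 1500 cells/well, compound-treated 24 h at 37 °C, luminescence read after 10 min reagent.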
NPC1 promoter act: activators of NPC1 promoter. Huh7 NPC1 promoter luciferase reporter, 24 h. Potency, µM (titrated, usually from 9.22 µM), for inactives: at the highest dose activation, most hits filed as activators. 320,000 tested, 2.4% active; further: % of control where 0% means no effect; nearly all actives have a fitted effect of over 60% in size
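Stably transfected Huh7 (NPC1 promoter→luciferase), 1500 cells/well in Opti-MEM + 10% FBS, 2 h settle, then compound 24 h at 37 °C. Luminescence after 10 min with Amplite reagent.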
FLuc modulator: counter-screen for miR-21 project: firefly luciferase inhibitors or activators; Potency, µM (top dose mostly 57.5 µM), for inactives: top-dose activity change, negative = inhibition, usual class: inhibitors; AID 588342; purified FLuc, Km substrates, luminescence inhibition; P08659; 360,000 tested, 6.9% active;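 further: plate controls were vehicle for no effect and reference inhibitor for full effect; nearly all actives have a fitted effect of over 55% in size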
Target sequence (P08659 whole entry, looked up): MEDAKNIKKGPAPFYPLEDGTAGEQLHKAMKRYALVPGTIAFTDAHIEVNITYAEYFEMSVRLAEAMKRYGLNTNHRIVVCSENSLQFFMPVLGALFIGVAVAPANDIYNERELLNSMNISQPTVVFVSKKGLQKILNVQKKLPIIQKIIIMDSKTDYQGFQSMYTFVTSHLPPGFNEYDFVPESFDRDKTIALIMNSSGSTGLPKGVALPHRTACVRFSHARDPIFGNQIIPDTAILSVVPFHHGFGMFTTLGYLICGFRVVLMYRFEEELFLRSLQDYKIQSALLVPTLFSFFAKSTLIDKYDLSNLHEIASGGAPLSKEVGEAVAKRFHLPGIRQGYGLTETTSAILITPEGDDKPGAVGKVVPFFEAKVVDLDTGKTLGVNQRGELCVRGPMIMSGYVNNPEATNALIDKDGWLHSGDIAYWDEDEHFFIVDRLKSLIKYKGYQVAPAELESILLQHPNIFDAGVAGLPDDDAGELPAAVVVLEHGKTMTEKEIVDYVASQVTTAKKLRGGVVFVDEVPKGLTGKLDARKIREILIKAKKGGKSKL
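Biochemical qHTS of compounds, final roughly 60 µM downward over six points, against 10 nM purified firefly luciferase using Km concentrations of substrates (10 uM D-luciferin, 10 uM ATP) in Tris acetate pH 7.5 buffer; luminescence output.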
ELG1 genotoxic: induces genotoxicity in HEK293T cells with luciferase-tagged ELG1. HEK293T ELG1-luciferase reporter, luminescence, 16 h. Potency, µM (top dose mostly 46 µM), without a hit: at the top dose activity change, positive = activation, usual class: activators. 330,000 tested, 1.3% active. AID 504466; further: % of control where 0% means no effect; nearly all actives have a fitted effect of over 60% in size
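Step 1: seed 2,000 HEK293T ELG1-luciferase cells per well. Step 2: add compound or DMSO, incubate 16 hr at 37 °C. Step 3: ONE-Glo, 30 min at room temperature, read luminescence.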
SMN2 splice up: enhancers of SMN2 splice variant expression; Potency, µM (doses to about 46.1 µM), inactives show top-dose activity change, positive = activation, actives largely listed as activators; 210,000 tested, 2.8% active; HEK293 SMN2-luciferase splicing reporter, luminescence, 30-36 h; further: % of control where 0% means no effect; nearly all actives have a fitted effect of over 55% in size
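HEK293 cells carry an SMN2 minigene-luciferase reporter in which exon 7 inclusion puts luciferase in frame. Cells were seeded at 2000 cells/well, attached for 10-12 hours, then exposed to compounds for 30-36 hours at 37C before ONE-Glo luminescence.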
Active calls of the source: *; ? = inconclusive; . = no result shown; ! = not confirmed by another sample; [ ] = remark or other dose. An excerpt weighted towards active compounds, which were near 7.5% of everything screened. The call rests on the fitted dose curve; in most records, active means well fitted curve in the direction sought with a large enough effect; inconclusive means small, poorly fitted or top-dose-only effect, or another doubt; inactive means no such curve, though single readings can be large; an effect the other way counts as inactive or inconclusive. Potency means the concentration at half of the fitted maximal effect.

SMILES	Rab9 prom act	NPC1 promoter act	FLuc modulator	ELG1 genotoxic	SMN2 splice up
Cc1c(Cl)cccc1NC(=O)N1CCN(C(=O)c2ccco2)CC1	9%	0%	-2%	2%	.
CC(C)(C)c1ccc(C(=O)N2CCC(C(=O)NCC3CCCO3)CC2)cc1 (configuration not stated)	?	28%	?	8%	11µM*
COc1cccc(NC(=O)Nc2cccn(Cc3ccc(C)cc3)c2=O)c1	-32%	-8%	?	-7%	.
CC1(C)OC(=O)C(=Cc2ccc(-c3ccc(Cl)c(C(=O)O)c3)o2)C(=O)O1	-1%	-4%	15µM*	-2%	10%
O=C(O)c1ccccc1-c1ccc(/C=c2\sc3nc4cc(Br)cnc4n3c2=O)o1	-2%	0%	-16%	2%	3%
COc1ccc(NC(=O)c2c(N)cnn2C)cc1	13%	2%	-19%	6%	.
COC(=O)c1ccccc1NC(=O)c1cc(C)nc2c1c(C)nn2-c1ccc(C)cc1	.	.	-1%	.	.
CCCCN1CNC(=S)N(c2ccc(C(=O)OCC)cc2)C1	-8%	0%	-1%	0%	1%
O=C(O)c1ccc(NC(=S)NC(=O)c2ccc(-c3ccccc3)cc2)cc1	?	21%	6µM*	14%	0%
COc1cc(/C=N/Nc2ccc(Cl)c(C(=O)O)c2)ccc1OC(=O)c1ccco1	26%	?	?	-20%	3%
CS(=O)(=O)c1cccc(-c2csc(N3CCC(C(N)=O)CC3)n2)c1	?	2.5µM*!	0%	10%	.
C[C@H]1Cc2c(COc3ccccc3)nc3c(c2CO1)CN(S(=O)(=O)c1ccc(Cl)c2nonc12)CC3	.	.	.	.	-1%[9.22 µM]
O=C(CSc1ncccc1C(=O)O)c1cccc(C(F)(F)F)c1	?	19%	24µM*	?	?
CN(c1cccc(NC(=O)Nc2cccc(Cl)c2)c1)S(C)(=O)=O	-1%	15%	17µM*	0%	-30%
O=C(O)c1cc(-c2ccc3c(c2)OCO3)nc2ccc(Br)cc12	11%	10%	3µM*	5%	7%
O=C(Nc1nc2ccccc2[nH]1)c1ccc(OC(F)F)cc1	0.28µM*	0.13µM*	0.54µM*	1.5µM*	.
CC(C)(C)C(=O)O/N=C(\N)c1ccc(-c2csnn2)cc1	4.5µM*	2.8µM*	7.6µM*	?	.
Cc1ccnc(NC(=O)Nc2cccc(F)c2)n1	1.1µM*	2.2µM*	7.6µM*	?	11µM*
C/C(=N\NC(=O)c1nnn(-c2nonc2N)c1C(C)C)c1ccc2ccccc2c1	0%	1%	-3%	6%	.
Cc1nc2ccccn2c1C(=O)Nc1ccc(Cl)cc1	?	?	24µM*	?	88%
Cc1cc(C(=O)NCc2ccco2)no1	-8%	-5%	-2%	0%	.
Cc1cccnc1NC(=O)c1ccc2c(c1)OCCO2	?	1%	13µM*	16µM*	.
CC(=O)c1ccc(OC(=O)/C=C/c2ccccc2)cc1	-2%	-3%	2.7µM*	2%	.
CCc1ccc(O)c(N=Cc2ccccc2O)c1	15%	-5%	2%[2.3 µM]	0%	.
CCOC(=O)Cn1c(=NC(=O)c2ccc([N+](=O)[O-])s2)sc2ccccc21	2%	-7%	2%	2%	-41%
SMILES	Rab9 prom act	NPC1 promoter act	FLuc modulator	ELG1 genotoxic	SMN2 splice up
Cc1cccc(-c2nc(C#N)c(NC3CCCCC3)o2)c1	1.8µM*	2.5µM*	7.6µM*	?	10µM*
CN(C)c1ccc(NS(=O)(=O)c2cc(Cl)ccc2Cl)cc1	0%	-2%	19µM*	5%	-8%
CCN(CC)C(=O)c1ccc(-c2cccs2)s1	3.5µM*	2.5µM*	11µM*	?	.
Cc1ccccc1N1CCN(C2CCCN(C(=O)c3cn4cccc(C)c4n3)C2)CC1 (configuration not stated)	-14%	-6%	5%	-17%	.
c1ccc(Nc2nc(-c3cccnc3)cs2)nc1	0.56µM*	1µM*	1.5µM*	?	11µM*
CCc1cccc(NC(=O)C(Cc2ccccc2)NS(=O)(=O)c2ccc3c(c2)c(=O)n(C)c(=O)n3C)c1 (configuration not stated)	.	.	-12%	.	21%
Nc1ccc(N2CCOCC2)cc1C(F)(F)F	-2%	-1%	-2%	9%	-5%
Oc1ccc(/C=N/N2CCCCC2)cc1O	-3%[1.84 µM]	-22%	?	?	.
C=CC1=C2C=C(C3CC3)N(Cc3ccccc3)C=C2C(=O)C(C)(OC(=O)c2ccco2)C1=O (configuration not stated)	.	.	.	.	-7%[9.22 µM]
CCCn1cnc2cc(NCc3cccc(OC)c3O)ccc21	-3%	18%	12µM*	?	-2%
COc1cccc(C(=O)Nc2cccc(C(C)=O)c2)c1	?	?	21µM*	?	.
O=C(NCCOc1ccc(Cl)cc1)c1ccc2c(c1)OCCO2	3.5µM*	3.2µM*	8.5µM*	?	.
CCOC(=O)C1=C(Cc2ccc(Cl)cc2)C(=O)c2ccccc2C1=O	-10%	6%	21µM*	-6%	-26%
CCOc1cc(C(=S)N2CCCCC2)ccc1OCC(=O)NCc1ccccc1	-6%	1%	17µM*	1%	-26%
Cc1ccc2nc(/C=C/c3cccc(F)c3)ccc2c1	2µM*	3.5µM*	1.2µM*	1.8µM*	10µM*
c1ccc(OCCCCN2CCCCC2)cc1	-2%	-5%	-2%	2%	.
O=C(COc1ccccc1Cl)Nc1ccc(NC(=O)c2ccco2)cc1	19%	2%	-2%	5%	.
COC(=O)[C@@]12CCCCN1[C@H](c1ccc(-c3ccc(F)cc3)cc1)[C@@H]1C(=O)N(C)C(=O)[C@@H]12	2%	-6%	2%	-4%	.
COC(=O)c1ccccc1NC(=O)c1sc(Cl)nc1C	10%	0%	?	1%	.
CN1CCC(N(C)S(=O)(=O)c2ccc(NC(=O)COc3ccc(F)cc3Cl)cc2)CC1	-6%	-7%	8%	9%	.
COc1cccc(/C=N/NC(=O)CN(C)S(=O)(=O)c2ccccc2)c1OC	19%	19%	21µM*	8%	.
CCN1C(=O)N(C)[C@@H](c2ccccc2)C(C(C)=O)=C1C	.	.	.	.	18%[9.22 µM]
N#Cc1ccc(CSc2nnc(-c3ccc(Br)cc3)o2)cc1	.	.	6%	.	-14%
Cn1c(SCC(=O)Nc2ccc(N3CCOCC3)cc2)nnc1-c1ccccc1F	12%	7%	17µM*	8%	.
Cc1ccccc1-c1cc(-c2ccccc2O)n[nH]1	3.2µM*	28%	?	?	25µM*
Cc1cccc(Nc2nc(-c3ccc(F)c(C)c3)cs2)n1	4µM*	3.2µM*	6µM*	11%	.
COc1ccc(CCNc2ncnc3c2c(-c2ccccc2)cn3-c2cccc(Cl)c2)cc1OC	.	.	0%	.	.
